# Reference: PubChem BioAssay
# Inconclusive results are not listed. Calls of active or inactive are those of the source. Unless noted, no cut-off is given here; in the data, nearly all actives have AC50 up to about 30 µM.
# Assay: growth inhibition of DIPG cells – cell-based, MIPE4.0 library, CellTiter-Glo luminescence, qHTS (AID 1347066)
# Settings: SU-DIPG-VI viability, CellTiter-Glo ATP luminescence
# 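Note: cells exposed to compound for 48 hours before readout.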
SMILES,AC50,outcome
Cc1cc(=O)c2c(O)c3c(O)cc(=O)c4c3c3c(cc(O)c1c23)C(C)(C)C=4O,0.105 µM (active),
CC(C)OC(=O)OCOP(=O)(CO[C@H](C)Cn1cnc2c(N)ncnc21)OCOC(=O)OC(C)C,,inactive
O=C(O)c1ccc(-n2nc(-c3ccccc3O)nc2-c2ccccc2O)cc1,23.5 µM (active),
COc1ccc(-c2ccc3cc(C(=O)O)ccc3c2)cc1C12CC3CC(CC(C3)C1)C2,,inactive
COCCCN1CCC(NC(=O)c2cc(Cl)c(N)c3c2OCC3)CC1,23.5 µM (active),
CCOC(=O)c1c(C)n(C)c2ccc(O)cc12,,inactive
CC(=O)N[C@H]1[C@H]([C@H](O)[C@H](O)CO)OC(C(=O)O)=C[C@@H]1N=C(N)N,,inactive
C=CC(=O)Nc1cc2c(Nc3ccc(F)c(Cl)c3)ncnc2cc1OCCCN1CCOCC1,14.8 µM (active),
Cc1nnc(C(=O)NC(C)(C)c2nc(C(=O)NCc3ccc(F)cc3)c(O)c(=O)n2C)o1,,inactive
Cc1ccccc1C(=O)Nc1ccc(C(=O)N2CCCC(O)c3cc(Cl)ccc32)c(C)c1 (stereo not drawn),,inactive
COc1ccc2cccc(CCNC(C)=O)c2c1,,inactive
C[C@]12CCC(=O)C=C1[C@@H]1C[C@@H]1[C@H]1[C@@H]3[C@@H]4C[C@@H]4[C@@]4(CCC(=O)O4)[C@@]3(C)CC[C@@H]12,,inactive
CC1(C)CCC(C)(C)c2cc(NC(=O)c3ccc(C(=O)O)cc3)ccc21,,inactive
Cc1ccc(Nc2nccc(N(C)c3ccc4c(C)n(C)nc4c3)n2)cc1S(N)(=O)=O,,inactive
CCOC(=O)c1ccc(C#Cc2ccc3c(c2)C(C)(C)CCS3)nc1,,inactive
CC(=O)OCC(=O)[C@@]12N=C(C)O[C@@H]1C[C@H]1[C@@H]3CCC4=CC(=O)C=C[C@]4(C)[C@H]3[C@@H](O)C[C@@]12C,,inactive
O=P(O)(O)C(O)(Cn1ccnc1)P(=O)(O)O,,inactive
O=c1cc(O)c(Cl)c[nH]1,,inactive
N[C@@H](Cc1c[nH]c2ccc(O)cc12)C(=O)O,,inactive
CCCCN(CCCC)CC(O)c1cc(Cl)cc2c1-c1ccc(Cl)cc1/C2=C/c1ccc(Cl)cc1 (stereo not drawn),,inactive
N#Cc1c(N(CC(=O)O)CC(=O)O)sc(C(=O)O)c1CC(=O)O,,inactive
N=C(N)c1ccc2cc(OC(=O)c3ccc(N=C(N)N)cc3)ccc2c1,,inactive
COC(c1ccccc1)(c1ccccc1)[C@H](Oc1nc(C)cc(C)n1)C(=O)O,,inactive
NC(=O)c1ncn([C@@H]2O[C@H](CO)[C@@H](O)[C@H]2O)c1N,,inactive
c1cnc2cc3c(cc2n1)C1CNCC3C1,,inactive
CCCCc1oc2ccc(NS(C)(=O)=O)cc2c1C(=O)c1ccc(OCCCN(CCCC)CCCC)cc1,13.2 µM (active),
CC(C)C[C@H](NC(=O)[C@H](CCc1ccccc1)NC(=O)CN1CCOCC1)C(=O)N[C@@H](Cc1ccccc1)C(=O)N[C@@H](CC(C)C)C(=O)[C@@]1(C)CO1,0.0935 µM (active),

# Assay: JHH-DIPG-1 glioma cell viability, MIPE5.0 library, CellTiter-Glo luminescence, qHTS (AID 1347067; cut-off not given, nearly all actives have AC50 up to about 26 µM)
# Settings: JHH-DIPG-1 glioma viability, CellTiter-Glo ATP luminescence
SMILES,outcome,AC50
COCCCN1CCC(NC(=O)c2cc(Cl)c(N)c3c2OCC3)CC1,inactive,
NCCCC(N)(C(=O)O)C(F)F (stereo not drawn),inactive,
CN1CCCN=C1/C=C/c1cccs1,inactive,
O=[N+]([O-])c1cncn1CCN1CCOCC1,inactive,
C=CC(=O)Nc1cc2c(Nc3ccc(F)c(Cl)c3)ncnc2cc1OCCCN1CCOCC1,,9.34 µM (active)
Cc1ccc(C(=O)c2cc(O)c(O)c([N+](=O)[O-])c2)cc1,inactive,
Cc1ccccc1C(=O)Nc1ccc(C(=O)N2CCCC(O)c3cc(Cl)ccc32)c(C)c1 (stereo not drawn),inactive,
COc1ccc2cccc(CCNC(C)=O)c2c1,inactive,
Cc1cc2c(cc1CC(=O)c1sccc1S(=O)(=O)Nc1onc(C)c1Cl)OCO2,,26.3 µM (active)
C[C@]12CCC(=O)C=C1[C@@H]1C[C@@H]1[C@H]1[C@@H]3[C@@H]4C[C@@H]4[C@@]4(CCC(=O)O4)[C@@]3(C)CC[C@@H]12,inactive,
CCC1=C[C@@H]2CN(C1)Cc1c([nH]c3ccccc13)[C@@](C(=O)OC)(c1cc3c(cc1OC)N(C)[C@H]1[C@@](O)(C(=O)OC)[C@H](OC(C)=O)[C@]4(CC)C=CCN5CC[C@]31[C@@H]54)C2,,0.144 µM (active)
CC1(C)CCC(C)(C)c2cc(NC(=O)c3ccc(C(=O)O)cc3)ccc21,inactive,
Cc1ccc(Nc2nccc(N(C)c3ccc4c(C)n(C)nc4c3)n2)cc1S(N)(=O)=O,,18.6 µM (active)
CNC(=O)c1ccccc1Sc1ccc2c(/C=C/c3ccccn3)n[nH]c2c1,,5.25 µM (active)
O=P(O)(O)C(O)(Cn1ccnc1)P(=O)(O)O,inactive,
O=c1cc(O)c(Cl)c[nH]1,inactive,
N[C@@H](Cc1c[nH]c2ccc(O)cc12)C(=O)O,inactive,
O=C(Nc1ccc(S(=O)(=O)N2CCOCC2)cc1)c1cc(Cl)ccc1NS(=O)(=O)c1ccc(Cl)s1,inactive,
CCCCN(CCCC)CC(O)c1cc(Cl)cc2c1-c1ccc(Cl)cc1/C2=C/c1ccc(Cl)cc1 (stereo not drawn),,18.6 µM (active)
N#Cc1c(N(CC(=O)O)CC(=O)O)sc(C(=O)O)c1CC(=O)O,inactive,
N=C(N)c1ccc2cc(OC(=O)c3ccc(N=C(N)N)cc3)ccc2c1,inactive,
COC(c1ccccc1)(c1ccccc1)[C@H](Oc1nc(C)cc(C)n1)C(=O)O,inactive,
NC(=O)c1ncn([C@@H]2O[C@H](CO)[C@@H](O)[C@H]2O)c1N,inactive,
CN(C)C(=O)COC(=O)Cc1ccc(OC(=O)c2ccc(N=C(N)N)cc2)cc1,inactive,
CCCCc1oc2ccc(NS(C)(=O)=O)cc2c1C(=O)c1ccc(OCCCN(CCCC)CCCC)cc1,,10.5 µM (active)
CC(C)C[C@H](NC(=O)[C@H](CCc1ccccc1)NC(=O)CN1CCOCC1)C(=O)N[C@@H](Cc1ccccc1)C(=O)N[C@@H](CC(C)C)C(=O)[C@@]1(C)CO1,,0.0105 µM (active)
